Assay results taken from PubChem BioAssay (Tox21).
Results filed as inconclusive are left out. Entries that show only a call come without a potency. Active and inactive are the calls of the source. Unless noted, calls come from the whole dose curve; as a rule, active = well fitted curve in the direction sought with a large enough effect in the repeat runs; inconclusive = weak or mixed curves; inactive = no such curve, though single readings can be large; an effect the other way counts as inactive or inconclusive.

Experiments:
[1] = qHTS assay to identify small molecule antagonists of the estrogen related receptor (ERR) signaling pathway - cell viability counter screen (AID 1224818); settings: ERR reporter cell line viability counter screen; series mostly up to 46.1 µM;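 note: viability measured after 17.5 h of compound exposure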
In short: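 Cytotoxicity counter screen: fluorescence from CellTiter-Fluor, added after 17.5 h compound exposure at 37 C and read 30 min later. ERR cell line seeded at 2,000 cells/well, preincubated 6 h before dosing.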

[2] = qHTS assay to identify small molecule antagonists of the estrogen related receptor (ERR) signaling pathway (AID 1224819;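 note: luminescence from an ERR-driven luciferase reporter measured with One-Glo reagent; nearly all actives have a fitted effect of over 50% in size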); settings: ERR reporter cell line, luciferase inhibition; series mostly up to 46.1 µM
In short: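 LOPAC library screened for antagonism as reduced One-Glo luminescence in ERR reporter cells (2,000/well). Compounds were added after 6 h pre-incubation and left 18 h at 37C; reading followed a 30 min room-temperature reagent step.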

[3] = system: estrogen-related receptor alpha (ERRalpha) with PGC-1alpha coactivator, human; test: qHTS assay to identify small molecule antagonists of the estrogen related receptor signaling pathway with the pleiotropic PPARgamma coactivator (PGC) (AID 1224821; calls by dose curve;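 note: lower luminescence signal means antagonism of PGC/ERR signalling; nearly all actives have a fitted effect of over 50% in size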); settings: ERR/PGC reporter cell line, luciferase, antagonist mode; series mostly up to 46.1 µM
In short: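 Screening used NTP's PGC/ERR cells, dosed via pin tool with compound in DMSO alongside positive and negative controls. After 18 h at 37 C, One-Glo reagent sat 30 min at room temperature before luminescence detection.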

[4] = qHTS assay to identify small molecule antagonists of the estrogen related receptor signaling pathway with the pleiotropic PPARgamma coactivator (PGC) cell viability counter screen (AID 1224822); settings: ERR/PGC reporter cell line viability counter screen; series mostly up to 46.1 µM
In short: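 Viability counter-screen read by fluorescence intensity after 30 min with CellTiter-Fluor at 37 C; PGC/ERR reporter cells were exposed to compounds for 17.5 h at 37 C following a 6 h preincubation.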

[5] = qHTS assay to identify small molecule agonists of the estrogen related receptor signaling pathway with the pleiotropic PPARgamma coactivator (PGC) (AID 1224823); settings: ERR/PGC reporter cell line, luciferase agonist mode; series mostly up to 46.1 µM
In short: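 In this quantitative high-throughput screen, an 18 h, 37 C treatment of PGC/ERR cells with compounds in DMSO preceded a One-Glo luminescence read taken after 30 min at room temperature.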

[6] = qHTS assay to identify small molecule agonists of the estrogen related receptor (ERR) signaling pathway (AID 1224820); settings: ERR reporter cell line, luciferase agonist mode; series mostly up to 46.1 µM
In short: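 Following a 6 h settling period, 2,000 ERR cells per well receive DMSO-dissolved compounds by pin tool and incubate 18 h at 37 C; agonist activity is scored from One-Glo luminescence read 30 min post-addition.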

[7] = qHTS assay to identify small molecule antagonists of the estrogen related receptor (ERR) signaling pathway from Tox21 library - cell viability counter screen (AID 1224834); settings: ERR reporter cells viability, CellTiter-Fluor, 17.5 h; series mostly up to 92.4 µM; note: potency is the fitted concentration of half-maximal effect; nearly all actives have a fitted effect of over 30% in size
In short: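 CellTiter-Fluor fluorescence, read after 30 min at 37 C, measures viability of ERR cells. Cells plated at 2,000/well and incubated 6 h before pin-tool compound addition, then exposed 17.5 hours at 37 C.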

[8] = molecular target: Luciferin 4-monooxygenase (Photinus pyralis) (UniProt P08659); test: qHTS assay to identify small molecule inhibitors of firefly luciferase (AID 1224835); note: potency is the fitted concentration of half-maximal effect; nearly all actives have a fitted effect of over 25% in size; settings: purified P. pyralis luciferase, luminescence inhibition; series mostly up to 115 µM
In short: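 Biochemical qHTS: compounds run as interplate titrations against purified firefly enzyme, with D-luciferin and ATP each at its KM concentration. Light output recorded by CCD imaging.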

Chain of Luciferin 4-monooxygenase (Photinus pyralis) (P08659 whole entry, looked up): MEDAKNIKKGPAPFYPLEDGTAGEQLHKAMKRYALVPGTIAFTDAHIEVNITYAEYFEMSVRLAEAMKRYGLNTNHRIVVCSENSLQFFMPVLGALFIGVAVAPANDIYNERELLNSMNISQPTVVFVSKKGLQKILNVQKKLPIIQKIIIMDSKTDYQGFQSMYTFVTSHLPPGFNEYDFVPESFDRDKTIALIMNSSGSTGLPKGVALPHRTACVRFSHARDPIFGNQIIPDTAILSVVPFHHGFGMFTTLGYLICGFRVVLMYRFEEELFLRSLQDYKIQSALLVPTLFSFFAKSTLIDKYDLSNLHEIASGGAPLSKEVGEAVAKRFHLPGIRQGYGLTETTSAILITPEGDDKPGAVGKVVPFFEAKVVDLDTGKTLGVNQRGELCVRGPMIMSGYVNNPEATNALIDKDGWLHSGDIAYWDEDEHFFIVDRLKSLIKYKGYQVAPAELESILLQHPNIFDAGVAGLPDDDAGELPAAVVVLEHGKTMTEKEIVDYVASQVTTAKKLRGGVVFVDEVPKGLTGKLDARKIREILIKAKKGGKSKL

Structure (SMILES): N[C@@H](CS(=O)O)C(=O)O
- Potency [1]: inactive
- Potency [2]: inactive
- Potency [3]: inactive
- Potency [4]: inactive
- Potency [5]: inactive

Structure (SMILES): CN(C)CCCc1cc(C(=O)Nc2ccc(-c3ccncc3)cc2)ccc1O
- Potency [1]: inactive
- Potency [2]: inactive
- Potency [3]: inactive
- Potency [4]: inactive
- Potency [5]: inactive

Structure (SMILES): Cc1cccc(C)c1OCC(N)C(C)C (centres undefined)
- Potency [1]: inactive
- Potency [2]: inactive
- Potency [3]: inactive
- Potency [4]: inactive
- Potency [5]: inactive

Structure (SMILES): COc1cc(/C=C(\C#N)C(=O)c2ccc(O)c(O)c2)cc(I)c1O
- Potency [1]: inactive
- Potency [2]: inactive
- Potency [3]: inactive
- Potency [4]: inactive
- Potency [5]: inactive

Structure (SMILES): COc1cc(N)c(Cl)cc1C(=O)OCCN1CCCCC1
- Potency [1]: inactive
- Potency [2]: inactive
- Potency [3]: inactive
- Potency [4]: inactive
- Potency [5]: inactive

Structure (SMILES): COC(=O)C(C)(N)Cc1ccc(O)cc1 (centres undefined)
- Potency [1]: inactive
- Potency [2]: inactive
- Potency [3]: inactive
- Potency [4]: inactive
- Potency [5]: inactive

Structure (SMILES): CN=c1nc(-c2ccccc2)n(-c2ccccc2)s1
- Potency [1]: inactive
- Potency [2]: inactive
- Potency [6]: inactive
- Potency [5]: inactive

Structure (SMILES): O=C(O)c1cc2cc(F)ccc2[nH]1
- Potency [1]: inactive
- Potency [2]: inactive
- Potency [3]: inactive
- Potency [4]: inactive
- Potency [5]: inactive

Structure (SMILES): C=CCN1CCc2cc(O)c(O)cc2C(c2ccccc2)C1 (centres undefined)
- Potency [1]: inactive
- Potency [2]: inactive
- Potency [3]: inactive
- Potency [4]: inactive
- Potency [5]: inactive

Structure (SMILES): CN1[C@@H](CC(=O)c2ccccc2)CCC[C@H]1C[C@H](O)c1ccccc1
- Potency [1]: inactive
- Potency [2]: inactive
- Potency [3]: inactive
- Potency [4]: inactive
- Potency [5]: inactive

Structure (SMILES): O=C(Nc1ccc2[nH]ncc2c1)C1CCC1
- Potency [1]: inactive
- Potency [2]: inactive
- Potency [3]: inactive
- Potency [4]: inactive

Structure (SMILES): O=c1[nH]c2cc(Cl)ccc2c(O)c1-c1ccc(Oc2ccccc2)cc1
- Potency [1]: inactive
- Potency [2]: inactive
- Potency [3]: inactive
- Potency [4]: inactive
- Potency [5]: inactive

Structure (SMILES): N#C/C(=C\c1ccc(O)c(O)c1)C(=O)c1ccc(O)c(O)c1
- Potency [1]: inactive
- Potency [2]: inactive
- Potency [3]: inactive
- Potency [4]: inactive
- Potency [5]: inactive

Structure (SMILES): COc1ccc(Br)cc1S(=O)(=O)NC(=O)/C=C/c1ccccc1Cc1ccc2ccccc2c1
- Potency [1]: inactive
- Potency [2]: inactive
- Potency [3]: inactive
- Potency [4]: inactive
- Potency [5]: inactive

Structure (SMILES): CN1Cc2sccc2C(c2ccc(O)c(O)c2)C1 (centres undefined)
- Potency [1]: inactive
- Potency [2]: inactive
- Potency [3]: inactive
- Potency [4]: inactive
- Potency [5]: inactive

Structure (SMILES): NC(N)=NC(N)=Nc1ccccc1
- Potency [1]: inactive
- Potency [2]: inactive
- Potency [3]: inactive
- Potency [4]: inactive
- Potency [5]: inactive

Structure (SMILES): CCCC(=O)c1cc(O)c(O)cc1O
- Potency [1]: inactive
- Potency [2]: inactive
- Potency [3]: inactive
- Potency [5]: inactive
- Potency [7]: 43.3 µM (active)
- Potency [8]: 31.7 µM (active)
